Results filed as inconclusive are left out. A call without a number means that no potency is given here. The source made the active and inactive calls. Calls follow the shape of the dose curve; as a rule, active = well fitted inhibition curve with a large enough effect; inconclusive = small, poorly fitted or top-dose-only effect, or effect the other way; inactive = flat fitted curve, though single readings scatter.

The test in a line: Counterscreen Assay for Enhancers of SMN2 Splice Variant Expression: Modulation of SMN1 Expression for Further Probe SAR. The conditions noted are these: HEK293 SMN1-luciferase reporter, luminescence, 30-36 h; series mostly up to 46.1 µM. An excerpt:
NIH Chemical Genomics Center [NCGC] NIH Molecular Libraries Probe Production centers Network [MLPCN] MLPCN Grant: R03 MH084179-01 Assay Submitter (PI): Elliot Androphy NCGC Assay Overview: Spinal muscular atrophy (SMA) is caused by insufficient levels of the survival motor neuron protein SMN. The SMN locus on chromosome 5q13 contains two inverted copies of SMN called SMN1 and SMN2 which are 99% identical at the amino acid level. SMN1 is a fully functional protein and SMN2 skips exon 7 90% of the time. Skipping of exon 7 produces non-functional protein product. 10% of the SMN2 protein includes exon 7 and is fully functional. In the SMA disease state, mutations in the SMN1 locus are the cause of the disease state. Because only 10% of SMN2 is of the fully functional form, it is not sufficient to overcome the deficiency produced by the loss of the SMN1 product. A therapy that either increases the amount of SMN2 product made increases the inclusion of exon 7 has been proposed for the treatment of SMA. We have designed an assay to identify small molecules that can increase the amount of functional SMN2 product by appending a luciferase reporter gene after the native SMN2 gene, such that inclusion of exon 7 in the expressed product places the luciferase sequence in frame, thus generating functional luciferase enzyme. As a counterscreen for nonspecific modulators of expression, we have run compounds through a similar assay that measures expression of an SMN1-luciferase chimera.
NCGC Assay Protocol Summary: This screen utilizes a luciferase reporter gene assay, combining the promoter with the major portion of the native SMN1 cDNA (exons 1 -7, intron 8 , exon 8 fused to luciferase) stably expressed in HEK293 cells. Compounds that increase luciferase signal presumably enhance expression of the functional SMN1 splice variant. Passaging media contained DMEM w/ glutamax (+phenol red) 10% FCS, 1x pen/strep, 200 ug/ml hygro, 1x sodium pyruvate. Assay media contained DMEM w/ glutamax (-phenol red) 10% FCS, 1x pen strep, 1x pyruvate Sequence, Parameter, Value, Description (1) Cells, 5 uL, 2000 cells/well, 1536 TC treated White solid bottom plate (2) Time, 10-12 hours, 37C 5% CO2 (3) Compound, 23 nl, MLSMR Library (4) Control Compound, 23 nL, Sodium butyrate st 4.5mM (final) conc (5) Time, 30-36 hours, 37C 5% CO2 (6) Reagent, 3 ul, One Glo (TM) from Promega (7) Time, 5-15 minutes, Room temp (8) Detector, Viewlux: luminescent read, 60 second integration, high speed 2x binning Keywords: Spinal muscular atrophy, SMA, SMN2, high throughput screening, MLSMR, MLPCN, NIH Roadmap, qHTS and NCGC
Regarding `NC(=O)C1CCN(c2nc(-c3cccc(C(F)(F)F)c3)cs2)CC1`, the Potency entry is “inactive”. `NC(=O)C1CCN(c2nc(-c3ccccc3)cs2)CC1`: the Potency result was “inactive”. `NC(=O)C1CCN(c2nnc(-c3ccc4c(c3)OCCCO4)s2)CC1`: the Potency was 1.54 µM (active).

Consider `CN(C)c1cccc(-c2cnc(N3CCC(C(N)=O)CC3)nc2)c1`, for which the Potency was 1.22 µM (active). Regarding `CCOc1ccc(-c2csc(N3CCC(C(N)=O)CC3)n2)cc1`, the Potency entry was “inactive”.

Regarding `NC(=O)C1CCN(c2nc(-c3ccc(Oc4ccccc4)cc3)cs2)CC1`, the Potency result was “inactive”. In the case of `O=C(NCc1ccccc1)C1CCN(c2nc(-c3ccc(Br)cc3)cs2)CC1`, the Potency entry was “inactive”. As for `CN(C)c1cccc(-c2cnc(N3CCC(C(N)=O)CC3)s2)c1`, the Potency is 0.772 µM (active). For `O=C(Nc1ccccc1)C1CCN(c2nc(-c3ccc(Br)cc3)cs2)CC1` the value was “inactive”; for `O=C(C1CCN(c2nc(-c3ccc(Br)cc3)cs2)CC1)N1CCNCC1`, “inactive”; for `NC(=O)C1CCN(c2nccc(Cl)n2)CC1`, “inactive”. `NC1CCN(c2nc(-c3ccc(Br)cc3)cs2)CC1`: the Potency was 19.4 µM (active). `COc1ccc(-c2cnc(N3CCC(C(N)=O)CC3)s2)cc1OC`: the Potency result is “inactive”.

As to `O=C(Nc1ccccc1)C1CCN(c2ncc(-c3ccc4c(c3)OCCCO4)s2)CC1`, the Potency was 0.487 µM (active). In the case of `NC(=O)C1CCN(c2ncc(-c3cccc(N4CCCCC4)c3)s2)CC1`, the Potency entry was “inactive”.

As to `COc1ccccc1-c1csc(N2CCC(C(N)=O)CC2)n1`, the Potency entry was “inactive”. As to `O=C(NCCc1ccccc1)C1CCN(c2nc(-c3ccc(Br)cc3)cs2)CC1`, the Potency result was “inactive”. As to `Nc1nc(N)c2c(OCC3CCN(Cc4ccccc4F)CC3)cccc2n1`, the Potency was 19.4 µM (active). Consider `CCOC(=O)C1CCN(c2ncc(-c3ccc4c(c3)OCCCO4)s2)CC1`, for which the Potency was 0.387 µM (active). On to `O=C(O)C1CCN(c2ncc(-c3ccc4c(c3)OCCCO4)s2)CC1`, for which the Potency was 0.244 µM (active).

Consider `NC(=O)C1CCN(c2nc(-c3ccc(C(F)(F)F)cc3)cs2)CC1`, for which the Potency result was “inactive”. Consider `NC(=O)C1CCN(c2nc(-c3ccc4c(c3)OCCCO4)cs2)CC1`, for which the Potency is 7.72 µM (active). In the case of `NC(=O)C1CCN(c2ncc(-c3ccc4c(c3)OCCO4)s2)CC1` it was 1.22 µM (active); in that of `COc1cc(OC)cc(-c2csc(N3CCC(C(N)=O)CC3)n2)c1`, “inactive”. Regarding `CN(C)c1cccc(-c2nccc(N3CCC(C(N)=O)CC3)n2)c1`, the Potency result was “inactive”. On to `N#Cc1cccc(-c2csc(N3CCC(C(N)=O)CC3)n2)c1`, for which the Potency entry was “inactive”. Regarding `Cc1cnc(N2CCC(C(N)=O)CC2)nc1-c1cccc(N(C)C)c1`, the Potency result was “inactive”.

Consider `NC(=O)C1CCN(c2ncc(-c3ccc4c(c3)OCO4)s2)CC1`, for which the Potency is 0.972 µM (active).

Consider `CS(=O)(=O)c1ccc(-c2csc(N3CCC(C(N)=O)CC3)n2)cc1`, for which the Potency result was “inactive”. For `CSc1ccc(-c2cnc(N3CCC(C(N)=O)CC3)s2)cc1` the value was 0.972 µM (active). As for `NC(=O)C1CCN(c2nc(-c3cccc(Br)c3)cs2)CC1`, the Potency result was “inactive”. As for `NC(=O)C1CCN(c2nc(-c3cccc(F)c3)cs2)CC1`, the Potency result is “inactive”.

For `CC(C)COc1ccc(-c2csc(N3CCC(C(N)=O)CC3)n2)cc1`, the Potency entry is “inactive”. In the case of `NC(=O)C1CCN(c2ncc(-c3cccc(N4CCCC4)c3)s2)CC1` it was 12.2 µM (active); in that of `NC(=O)C1CCN(c2nc(-c3ccc(OCc4ccccc4)cc3)cs2)CC1`, “inactive”.

As to `NC(=O)C1CCN(c2nc(-c3ccc4c(c3)CCO4)cs2)CC1`, the Potency entry is “inactive”. Take `CC(C)(C)OC(=O)NC1CCN(c2nc(-c3ccc(Br)cc3)cs2)CC1`: the Potency entry is “inactive”. Regarding `NC(=O)C1CCN(c2nc(-c3cccc4ccccc34)cs2)CC1`, the Potency entry was “inactive”. As for `CC(C)Oc1ccc(-c2csc(N3CCC(C(N)=O)CC3)n2)cc1`, the Potency result was “inactive”.

In the case of `NC(=O)C1CCN(c2ncc(-c3ccc4c(c3)OC(F)(F)O4)s2)CC1`, the Potency is 15.4 µM (active).

These data come from PubChem BioAssay AID488821 (National Center for Advancing Translational Sciences (NCATS), 2010).
